From PMC8384837, “Expanding the binding specificity for RNA recognition by a PUF domain”
Changes are numbered by the printed parent chain.

Legend:
Assay in all cases: yeast three-hybrid, YBZ-1, SC-Leu-His + 0.5 mM 3-AT, 4 days
Details in all cases: tags: N-Gal4 AD-HA kept; label: inside an RPR1-promoter hybrid RNA with tandem MS2 sites; ssRNA
PUM1 PUF domain R6-EWG = biological target: T1, PUM1 PUF domain R6-EWG (Homo sapiens, UniProt Q14671 828-1176, N1043E;Y1044W;Q1047G)
T1 sequence: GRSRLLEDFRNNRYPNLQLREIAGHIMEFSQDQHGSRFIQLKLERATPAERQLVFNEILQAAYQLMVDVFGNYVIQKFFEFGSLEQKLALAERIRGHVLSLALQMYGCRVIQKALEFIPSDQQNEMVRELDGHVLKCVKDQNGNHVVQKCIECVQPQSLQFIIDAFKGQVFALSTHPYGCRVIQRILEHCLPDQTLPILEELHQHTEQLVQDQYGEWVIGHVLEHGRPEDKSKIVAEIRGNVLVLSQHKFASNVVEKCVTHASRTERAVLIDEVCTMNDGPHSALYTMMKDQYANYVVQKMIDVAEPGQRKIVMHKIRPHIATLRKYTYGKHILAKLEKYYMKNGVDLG
In short: (§1)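 Sequencing with Illumina followed PCR amplification of the repeat regions from transformants grown four days on SC-Leu (input) or SC-Leu-His + 0.5 mM 3-AT (selection). The transformants were strain YBZ-1 with a LexA–MS2 coat fusion and a HIS3 reporter, carrying Pumilio-1 PUF domain libraries and matching RNA elements. The interaction score is the log change in variant frequency from input to selection, computed in log2 with a pseudocount of 1 for absent variants.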

PUM1 PUF domain R6-VWM = biological target: T2, PUM1 PUF domain R6-VWM (Homo sapiens, UniProt Q14671 828-1176, N1043V;Y1044W;Q1047M)
T2 sequence: T1 sequence with E216V, G220M
In short: as §1

PUM1 PUF domain R8-QFR = PUM1 PUF domain R8-QFR (Homo sapiens, UniProt Q14671 828-1176, N1122Q;Y1123F;Q1126R)
In short: as §1

PUM1 PUF domain R8-QYP = PUM1 PUF domain R8-QYP (Homo sapiens, UniProt Q14671 828-1176, N1122Q;Q1126P)
In short: as §1

PUM1 PUF domain R8-RRR = PUM1 PUF domain R8-RRR (Homo sapiens, UniProt Q14671 828-1176, N1122R;Y1123R;Q1126R)
In short: as §1

PUM1 PUF domain R3-IFR = PUM1 PUF domain R3-IFR (Homo sapiens, UniProt Q14671 828-1176, C935I;R936F;Q939R)
In short: as §1

PUM1 PUF domain R3-RRP = PUM1 PUF domain R3-RRP (Homo sapiens, UniProt Q14671 828-1176, C935R;Q939P)
In short: as §1

PUM1 PUF domain R4-QPA = PUM1 PUF domain R4-QPA (Homo sapiens, UniProt Q14671 828-1176, N971Q;H972P;Q975A)
In short: as §1

PUM1 PUF domain R5-GSE = PUM1 PUF domain R5-GSE (Homo sapiens, UniProt Q14671 828-1176, C1007G;R1008S;Q1011E)
In short: as §1

PUM1 PUF domain R7-LSV = PUM1 PUF domain R7-LSV (Homo sapiens, UniProt Q14671 828-1176, S1079L;N1080S;E1083V)
In short: as §1

Which binding signal (PUM1 PUF domain R6-EWG) does the source give for “GGCUAGAACUAGUGGAUCCCCCGGCGCCCGGCGGCUCGAGCCCGGGUAAGUGUAAAUAGUCUGCAUGCCGCCGGGCGCCAUGCCUGCAGGUCGACUCUAGAAAACAUG” here?
The binding signal was 4.03 log2 enrichment (interaction score).

And the binding signal (PUM1 PUF domain R6-VWM)?
Its binding signal is 4.44 log2 enrichment (interaction score).

What about the binding signal (PUM1 PUF domain R8-QFR) of the same sequence?
Its binding signal is 4.27 log2 enrichment (interaction score).

And the binding signal (PUM1 PUF domain R8-QYP)?
Its binding signal is 2.62 log2 enrichment (interaction score).

What about the binding signal (PUM1 PUF domain R8-RRR) of the same sequence?
The binding signal was 5.23 log2 enrichment (interaction score).

What does the source list for “GGCUAGAACUAGUGGAUCCCCCGGCGCCCGGCGGCUCGAGCCCGGGUAAGUGAAAAUAGUCUGCAUGCCGCCGGGCGCCAUGCCUGCAGGUCGACUCUAGAAAACAUG”?
binding signal (PUM1 PUF domain R6-EWG): 1.75 log2 enrichment (interaction score); binding signal (PUM1 PUF domain R6-VWM): 6.06 log2 enrichment (interaction score)

With “GGCUAGAACUAGUGGAUCCCCCGGCGCCCGGCGGCUCGAGCCCGGGUAAGUGUAAGUAGUCUGCAUGCCGCCGGGCGCCAUGCCUGCAGGUCGACUCUAGAAAACAUG” as the sequence, how does the binding signal (PUM1 PUF domain R3-IFR) read?
Its binding signal is 5.53 log2 enrichment (interaction score).

What does the source list for “GGCUAGAACUAGUGGAUCCCCCGGCGCCCGGCGGCUCGAGCCCGGGUAAGUGUAAUUAGUCUGCAUGCCGCCGGGCGCCAUGCCUGCAGGUCGACUCUAGAAAACAUG”?
binding signal (PUM1 PUF domain R3-IFR): 3.8 log2 enrichment (interaction score); binding signal (PUM1 PUF domain R3-RRP): 4.3 log2 enrichment (interaction score)

For “GGCUAGAACUAGUGGAUCCCCCGGCGCCCGGCGGCUCGAGCCCGGGUAAGUGUAUAUAGUCUGCAUGCCGCCGGGCGCCAUGCCUGCAGGUCGACUCUAGAAAACAUG”, which binding signal (PUM1 PUF domain R4-QPA) is on record?
The binding signal was 3.55 log2 enrichment (interaction score).

With “GGCUAGAACUAGUGGAUCCCCCGGCGCCCGGCGGCUCGAGCCCGGGUAAGCGUAAAUAGUCUGCAUGCCGCCGGGCGCCAUGCCUGCAGGUCGACUCUAGAAAACAUG” as the sequence, how does the binding signal (PUM1 PUF domain R8-QFR) read?
The binding signal was 5.16 log2 enrichment (interaction score).

And the binding signal (PUM1 PUF domain R8-RRR)?
Its binding signal is 5.62 log2 enrichment (interaction score).

How did the binding signal (PUM1 PUF domain R5-GSE) turn out when “GGCUAGAACUAGUGGAUCCCCCGGCGCCCGGCGGCUCGAGCCCGGGUAAGUGUGAAUAGUCUGCAUGCCGCCGGGCGCCAUGCCUGCAGGUCGACUCUAGAAAACAUG” was run?
Its binding signal is 3.41 log2 enrichment (interaction score).

How did the binding signal (PUM1 PUF domain R7-LSV) turn out when “GGCUAGAACUAGUGGAUCCCCCGGCGCCCGGCGGCUCGAGCCCGGGUAAGUUUAAAUAGUCUGCAUGCCGCCGGGCGCCAUGCCUGCAGGUCGACUCUAGAAAACAUG” was run?
Its binding signal is 4.05 log2 enrichment (interaction score).
